Measurements as given in PubChem BioAssay (NCATS).
Several values for one entry are separate records, joined by “and”; a condition that tells them apart may be missing. Identical values can stand only once. Inconclusive results are not listed. Activity calls are given as the source filed them. Calls come from the whole dose curve; as a rule, active = well fitted curve in the direction sought with a large enough effect; inconclusive = small, poorly fitted or top-dose-only effect, or another doubt; inactive = no such curve, though single readings can be large; an effect the other way counts as inactive or inconclusive. *1 amine or outer side, *2 acyl side, *3 side chain or, on linkers, in order; H or OH if unused. Where a SMILES comes first, the peptide text is derived from it. Bridges are numbered along the chain shown (N, C = ends). X6 = O=C(CCC[*:2])[*:1]

Assays:
NIH3T3 = assay: qHTS assay to identify novel small-molecules to repurpose for Merkel cell carcinoma treatment (AID 1296009); conditions: MCC and control cell lines, CellTiter-Glo viability, 72 h; at 44.8 µM (top of the series) unless noted; note: nearly all actives have a fitted effect of over 60% in size
How it was run: (§1)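 Luminescence from CellTiter-Glo, read 10 min after addition at room temperature, reported viability following a 72 hr, 37 degree celsius treatment with NPC or MIPE compounds in titration; values normalized to plate controls.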

C33A = assay: Primary qHTS to identify gynecologic anti-cancer compounds using libraries of approved drugs and bioactive compounds (AID 1345084); conditions: Gynecologic cancer cell panel viability, ATPlite luminescence, 48 h; series mostly up to 57.5 µM; note: nearly all actives have a fitted effect of over 55% in size
How it was run: (§2)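 ATP-based viability (ATPlite), 1,000 cells/well, 16 h pre-incubation, 48 h compound at 37 C, 5% CO2, 15 min RT before read.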

CAOV3 = assay: as above; conditions: Gynecologic cancer cell panel viability, ATPlite luminescence, 48 h; series mostly up to 57.5 µM
How it was run: as §2

CASKI = assay: as above; conditions: Gynecologic cancer cell panel viability, ATPlite luminescence, 48 h; series mostly up to 57.5 µM
How it was run: as §2

Es-2 = assay: as above; conditions: Gynecologic cancer cell panel viability, ATPlite luminescence, 48 h; series mostly up to 57.5 µM
How it was run: as §2

HeLa = assay: as above; conditions: Gynecologic cancer cell panel viability, ATPlite luminescence, 48 h; series mostly up to 57.5 µM
How it was run: as §2

Hek293T = assay: as above; conditions: Gynecologic cancer cell panel viability, ATPlite luminescence, 48 h, control line for the selectivity index; series mostly up to 57.5 µM
How it was run: as §2

JEG-3 = assay: as above; conditions: Gynecologic cancer cell panel viability, ATPlite luminescence, 48 h; series mostly up to 57.5 µM
How it was run: as §2

OV90 = assay: as above; conditions: Gynecologic cancer cell panel viability, ATPlite luminescence, 48 h; series mostly up to 57.5 µM
How it was run: as §2

PA-1 = assay: as above; conditions: Gynecologic cancer cell panel viability, ATPlite luminescence, 48 h; series mostly up to 57.5 µM
How it was run: as §2

SKOV3 = assay: as above; conditions: Gynecologic cancer cell panel viability, ATPlite luminescence, 48 h; series mostly up to 57.5 µM
How it was run: as §2

Tov-21-G = assay: as above; conditions: Gynecologic cancer cell panel viability, ATPlite luminescence, 48 h; series mostly up to 57.5 µM
How it was run: as §2

Tov112D = assay: as above; conditions: Gynecologic cancer cell panel viability, ATPlite luminescence, 48 h; series mostly up to 57.5 µM
How it was run: as §2

MCC-26 = assay: qHTS assay to identify novel small-molecules to repurpose for Merkel cell carcinoma treatment (AID 1296009); conditions: MCC and control cell lines, CellTiter-Glo viability, 72 h; series mostly up to 46 µM; note: nearly all actives have a fitted effect of over 60% in size
How it was run: as §1

MKL-1 = assay: as above; conditions: MCC and control cell lines, CellTiter-Glo viability, 72 h; series mostly up to 46 µM
How it was run: as §1

MKL-2 = assay: as above; conditions: MCC and control cell lines, CellTiter-Glo viability, 72 h; series mostly up to 46 µM
How it was run: as §1

UISO = assay: as above; conditions: MCC and control cell lines, CellTiter-Glo viability, 72 h; series mostly up to 46 µM
How it was run: as §1

WaGa = assay: as above; conditions: MCC and control cell lines, CellTiter-Glo viability, 72 h; series mostly up to 46 µM
How it was run: as §1

[1] = Drug repurposing screens with cells derived from glioblastoma tumor samples (AID 1345199); conditions: GBM patient neurospheres viability, ATP luminescence, 48 h; note: nearly all actives have a fitted effect of over 40% in size
How it was run: (§3)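 Primary testing used CD133+ neurospheres from four GBM patients, seven concentrations, 48 h exposure and ATP-based viability; confirmation added three slower-growing patient lines.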

astro = assay: as above; conditions: viability, ATP luminescence, 48 h; series mostly up to 45.9 µM
How it was run: as §3
% is set by controls: 0 for no effect and ±100 for the full control effect.

CC(=O)N(O)CCCCCN1C(=O)CCC1=O
inactive: outcome (NIH3T3) | Potency (C33A) | Potency (CAOV3) | Potency (CASKI) | Potency (Es-2) | Potency (HeLa) | Potency (Hek293T) | Potency (JEG-3) | Potency (OV90) | Potency (PA-1) | Potency (SKOV3) | Potency (Tov-21-G) | Potency (Tov112D)

CC[C@H](C)[C@@H]1NC(=O)[C@H](Cc2ccc(OC)cc2)NC(=O)CCCSC[C@@H](C(=O)N2CCC[C@H]2C(=O)N[C@@H](CC(C)C)C(=O)NCC(N)=O)NC(=O)[C@H](CC(N)=O)NC(=O)[C@H](CCC(N)=O)NC1=O (Y(Me)IQNCPLG-NH2; linker N-5 via X6)
inactive: outcome (NIH3T3) | Potency (C33A) | Potency (CAOV3) | Potency (CASKI) | Potency (Es-2) | Potency (HeLa) | Potency (Hek293T) | Potency (JEG-3) | Potency (OV90) | Potency (PA-1) | Potency (SKOV3) | Potency (Tov-21-G) | Potency (Tov112D)

CC1=CCC2C(C)(CO)CCCC2(C)C1CC12OC1C(O)C(CO)=CC2O (stereo not drawn)
inactive: outcome (NIH3T3) | Potency (C33A) | Potency (CAOV3) | Potency (CASKI) | Potency (Es-2) | Potency (HeLa) | Potency (Hek293T) | Potency (JEG-3) | Potency (OV90) | Potency (PA-1) | Potency (SKOV3) | Potency (Tov-21-G) | Potency (Tov112D)

C/C=C1\[C@H](O[C@@H]2O[C@H](CO)[C@@H](O)[C@H](O)[C@H]2O)OC=C(C(=O)OC)[C@H]1CC(=O)OC
inactive: outcome (NIH3T3) inactive [at 17.4 µM] | Potency (C33A) | Potency (CAOV3) | Potency (CASKI) | Potency (Es-2) | Potency (HeLa) | Potency (Hek293T) | Potency (JEG-3) | Potency (OV90) | Potency (PA-1) | Potency (SKOV3) | Potency (Tov-21-G) | Potency (Tov112D)

C/C=C/C1=CC2=C(CO1)C(=O)[C@](C)(O)[C@H](OC(=O)c1c(O)cc(OC)c(O)c1C)C2
inactive: outcome (NIH3T3) inactive [at 17.4 µM] | Potency (C33A) | Potency (CAOV3) | Potency (CASKI) | Potency (Es-2) | Potency (HeLa) | Potency (Hek293T) | Potency (JEG-3) | Potency (OV90) | Potency (PA-1) | Potency (SKOV3) | Potency (Tov-21-G) | Potency (Tov112D)

CC(=O)OC1C=C(C(=O)O)C2(CO)CCC(C)C(C)(CCc3ccoc3)C2C1 (stereo not drawn)
inactive: outcome (NIH3T3) inactive [at 17.4 µM] | Potency (C33A) | Potency (CAOV3) | Potency (CASKI) | Potency (Es-2) | Potency (HeLa) | Potency (Hek293T) | Potency (JEG-3) | Potency (OV90) | Potency (PA-1) | Potency (SKOV3) | Potency (Tov-21-G) | Potency (Tov112D)

CC(=O)OC(C)OC(=O)C(C)c1ccc(-c2ccccc2)c(F)c1 (stereo not drawn)
inactive: outcome (MCC-26) | outcome (MKL-1) | outcome (MKL-2) | outcome (UISO) | outcome (WaGa) | Potency (C33A) | Potency (CAOV3) | Potency (CASKI) | Potency (Es-2) | Potency (HeLa) | Potency (Hek293T) | Potency (JEG-3) | Potency (OV90) | Potency (PA-1) | Potency (SKOV3) | Potency (Tov-21-G) | Potency (Tov112D) | activity, negative = cell killing ([1]; at 45.9 µM (top of the series), tumour line B) 13.2% and -1.22% | activity, negative = cell killing ([1]; at 45.9 µM (top of the series), tumour line D) 13.1% and -23.3% | activity, negative = cell killing ([1]; at 46 µM (top of the series), tumour line A) -17.1% | activity, negative = cell killing ([1]; at 46.1 µM (top of the series), tumour line C) 1.46% and -25.4% | Potency (astro)

CC1[C@@H](O)[C@@H](O)C2[C@]3(C)C(C[C@H]4OC(=O)[C@H](O)[C@]1(O)[C@@]24C)C(C)(O)C[C@H](O)[C@H]3O (stereo partly drawn)
inactive: outcome (NIH3T3) inactive [at 17.4 µM] | Potency (C33A) | Potency (CAOV3) | Potency (CASKI) | Potency (Es-2) | Potency (HeLa) | Potency (Hek293T) | Potency (JEG-3) | Potency (OV90) | Potency (PA-1) | Potency (SKOV3) | Potency (Tov-21-G) | Potency (Tov112D)

CCOC(=O)[C@H](CCc1ccccc1)N[C@@H](C)C(=O)N1C2CCCCC2C[C@H]1C(=O)O (stereo partly drawn)
inactive: outcome (NIH3T3) | Potency (C33A) | Potency (CAOV3) | Potency (CASKI) | Potency (Es-2) | Potency (HeLa) | Potency (Hek293T) | Potency (JEG-3) | Potency (OV90) | Potency (PA-1) | Potency (SKOV3) | Potency (Tov-21-G) | Potency (Tov112D)

CC(=O)OC[C@@]12[C@H](O)C[C@@H](C)[C@]3(C[C@@H](c4ccoc4)OC3=O)[C@H]1C[C@H](O)C[C@]21CO1
inactive: outcome (NIH3T3) inactive [at 17.4 µM] | Potency (C33A) | Potency (CAOV3) | Potency (CASKI) | Potency (Es-2) | Potency (HeLa) | Potency (Hek293T) | Potency (JEG-3) | Potency (OV90) | Potency (PA-1) | Potency (SKOV3) | Potency (Tov-21-G) | Potency (Tov112D)

COC(=O)c1ccc(O[C@@H]2O[C@H](CO)[C@@H](O)[C@H](O)[C@H]2O)c(OC)c1
inactive: outcome (NIH3T3) | Potency (C33A) | Potency (CAOV3) | Potency (CASKI) | Potency (Es-2) | Potency (HeLa) | Potency (Hek293T) | Potency (JEG-3) | Potency (OV90) | Potency (PA-1) | Potency (SKOV3) | Potency (Tov-21-G) | Potency (Tov112D)

CC(/C=C/C1(O)C(C)(C)CC(O)CC1(C)O)OC1OC(CO)C(O)C(O)C1O (stereo not drawn)
inactive: outcome (NIH3T3) inactive [at 17.4 µM] | Potency (C33A) | Potency (CAOV3) | Potency (CASKI) | Potency (Es-2) | Potency (HeLa) | Potency (Hek293T) | Potency (JEG-3) | Potency (OV90) | Potency (PA-1) | Potency (SKOV3) | Potency (Tov-21-G) | Potency (Tov112D)

c1ccc(Cc2ncc3c(n2)CCNCC3)cc1
inactive: outcome (NIH3T3) | Potency (C33A) | Potency (CAOV3) | Potency (CASKI) | Potency (Es-2) | Potency (HeLa) | Potency (Hek293T) | Potency (JEG-3) | Potency (OV90) | Potency (PA-1) | Potency (SKOV3) | Potency (Tov-21-G) | Potency (Tov112D)
